These results are taken from PubChem BioAssay (EPA / NIEHS).

Inconclusive results are not listed. Calls of active or inactive are those of the source. The calls were made as follows: active = hit-call score of the fitted dose curve at least 0.9, where 1 is the maximum; inconclusive = response in the unintended direction; inactive = score below 0.9.

Chain of human Sirtuin 1 (SIRT1), SIRT1 (gene 23411) (Q96EB6 whole entry, looked up): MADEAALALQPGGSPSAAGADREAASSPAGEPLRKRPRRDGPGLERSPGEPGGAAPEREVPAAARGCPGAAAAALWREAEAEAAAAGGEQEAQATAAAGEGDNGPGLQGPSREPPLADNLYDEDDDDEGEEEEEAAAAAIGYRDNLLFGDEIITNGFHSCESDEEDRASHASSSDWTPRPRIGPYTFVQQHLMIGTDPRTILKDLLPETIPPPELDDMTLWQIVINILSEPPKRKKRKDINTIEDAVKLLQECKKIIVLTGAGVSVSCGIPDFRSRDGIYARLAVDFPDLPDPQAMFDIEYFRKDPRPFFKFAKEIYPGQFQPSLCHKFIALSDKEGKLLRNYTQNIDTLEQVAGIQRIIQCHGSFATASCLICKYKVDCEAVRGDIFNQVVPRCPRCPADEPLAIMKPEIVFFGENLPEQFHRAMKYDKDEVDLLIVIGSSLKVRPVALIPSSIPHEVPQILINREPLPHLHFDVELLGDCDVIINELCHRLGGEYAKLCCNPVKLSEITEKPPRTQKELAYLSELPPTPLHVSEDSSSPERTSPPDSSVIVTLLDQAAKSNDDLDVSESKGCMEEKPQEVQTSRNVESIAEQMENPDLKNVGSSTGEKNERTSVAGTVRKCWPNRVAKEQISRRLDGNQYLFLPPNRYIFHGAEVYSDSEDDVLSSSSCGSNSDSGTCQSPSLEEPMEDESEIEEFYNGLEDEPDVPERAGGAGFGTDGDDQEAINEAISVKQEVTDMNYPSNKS
Chain of human Protein Tyrosine Phosphatase Receptor Type F (PTPRF), PTPRF (gene 5792) (P10586 whole entry, looked up): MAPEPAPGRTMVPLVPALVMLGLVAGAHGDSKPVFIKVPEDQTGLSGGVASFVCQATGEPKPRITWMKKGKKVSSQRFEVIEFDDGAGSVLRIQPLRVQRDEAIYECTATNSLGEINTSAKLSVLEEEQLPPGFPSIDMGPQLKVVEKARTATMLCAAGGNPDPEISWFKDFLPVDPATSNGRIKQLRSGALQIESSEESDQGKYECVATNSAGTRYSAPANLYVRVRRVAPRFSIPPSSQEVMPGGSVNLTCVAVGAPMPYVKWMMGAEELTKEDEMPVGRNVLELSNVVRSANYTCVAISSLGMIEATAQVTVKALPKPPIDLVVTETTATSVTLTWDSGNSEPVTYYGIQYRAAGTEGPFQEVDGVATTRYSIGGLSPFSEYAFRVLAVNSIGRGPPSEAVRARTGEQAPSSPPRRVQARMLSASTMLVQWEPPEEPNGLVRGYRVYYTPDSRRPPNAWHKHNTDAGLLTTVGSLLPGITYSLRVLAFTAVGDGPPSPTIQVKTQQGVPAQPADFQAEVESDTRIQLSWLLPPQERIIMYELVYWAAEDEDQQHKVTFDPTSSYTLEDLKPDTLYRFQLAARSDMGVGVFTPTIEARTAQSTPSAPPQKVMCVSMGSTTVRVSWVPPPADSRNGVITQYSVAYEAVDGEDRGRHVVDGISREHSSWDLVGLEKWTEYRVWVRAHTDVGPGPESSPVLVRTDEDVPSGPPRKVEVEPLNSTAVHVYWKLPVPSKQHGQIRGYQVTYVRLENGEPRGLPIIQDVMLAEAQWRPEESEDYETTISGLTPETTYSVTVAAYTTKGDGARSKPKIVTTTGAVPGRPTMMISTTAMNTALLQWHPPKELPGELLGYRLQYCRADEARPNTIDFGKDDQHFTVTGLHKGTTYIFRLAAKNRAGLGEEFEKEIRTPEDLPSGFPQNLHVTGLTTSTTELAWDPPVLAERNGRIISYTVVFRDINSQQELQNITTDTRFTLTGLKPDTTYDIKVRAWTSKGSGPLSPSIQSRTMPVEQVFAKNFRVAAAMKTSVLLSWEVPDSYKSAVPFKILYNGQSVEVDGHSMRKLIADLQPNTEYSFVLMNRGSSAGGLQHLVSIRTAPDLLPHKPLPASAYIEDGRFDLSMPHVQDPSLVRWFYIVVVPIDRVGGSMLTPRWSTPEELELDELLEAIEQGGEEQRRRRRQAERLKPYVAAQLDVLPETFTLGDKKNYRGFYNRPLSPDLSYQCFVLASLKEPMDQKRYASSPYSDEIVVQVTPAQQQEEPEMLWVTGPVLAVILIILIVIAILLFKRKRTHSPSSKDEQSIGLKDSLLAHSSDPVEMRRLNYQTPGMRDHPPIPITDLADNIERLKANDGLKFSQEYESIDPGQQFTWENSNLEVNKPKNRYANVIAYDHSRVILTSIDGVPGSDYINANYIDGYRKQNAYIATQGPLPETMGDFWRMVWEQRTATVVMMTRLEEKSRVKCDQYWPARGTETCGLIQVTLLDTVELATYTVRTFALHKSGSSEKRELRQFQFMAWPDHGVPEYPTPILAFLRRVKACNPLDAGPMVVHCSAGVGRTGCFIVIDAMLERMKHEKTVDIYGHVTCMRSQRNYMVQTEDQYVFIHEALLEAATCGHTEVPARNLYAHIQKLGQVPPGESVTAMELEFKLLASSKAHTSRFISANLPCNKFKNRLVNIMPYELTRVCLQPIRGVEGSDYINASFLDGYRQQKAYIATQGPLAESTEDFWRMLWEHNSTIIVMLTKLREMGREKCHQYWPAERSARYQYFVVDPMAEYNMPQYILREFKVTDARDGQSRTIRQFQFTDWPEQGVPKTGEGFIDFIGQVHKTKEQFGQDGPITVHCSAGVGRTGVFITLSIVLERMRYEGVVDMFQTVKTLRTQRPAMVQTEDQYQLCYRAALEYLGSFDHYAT
Chain of human SRC Proto-Oncogene, Non-receptor Tyrosine Kinase (SRC), SRC (gene 6714) (P12931 whole entry, looked up): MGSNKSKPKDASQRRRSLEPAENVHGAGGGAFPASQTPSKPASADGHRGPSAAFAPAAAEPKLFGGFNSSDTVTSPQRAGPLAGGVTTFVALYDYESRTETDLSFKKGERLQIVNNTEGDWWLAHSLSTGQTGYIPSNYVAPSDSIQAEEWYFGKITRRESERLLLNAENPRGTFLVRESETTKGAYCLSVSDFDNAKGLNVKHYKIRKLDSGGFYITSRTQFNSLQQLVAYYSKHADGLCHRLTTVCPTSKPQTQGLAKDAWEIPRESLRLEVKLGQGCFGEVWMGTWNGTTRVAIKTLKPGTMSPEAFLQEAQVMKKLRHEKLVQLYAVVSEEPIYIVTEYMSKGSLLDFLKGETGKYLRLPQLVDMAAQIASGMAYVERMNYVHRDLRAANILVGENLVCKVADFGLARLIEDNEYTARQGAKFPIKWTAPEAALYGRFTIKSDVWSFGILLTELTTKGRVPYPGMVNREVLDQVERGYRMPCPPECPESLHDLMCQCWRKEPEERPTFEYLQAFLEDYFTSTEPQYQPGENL
Chain of human Tropomyosin Receptor Kinase A (TRKA), NTRK1 (gene 4914) (P04629 whole entry, looked up): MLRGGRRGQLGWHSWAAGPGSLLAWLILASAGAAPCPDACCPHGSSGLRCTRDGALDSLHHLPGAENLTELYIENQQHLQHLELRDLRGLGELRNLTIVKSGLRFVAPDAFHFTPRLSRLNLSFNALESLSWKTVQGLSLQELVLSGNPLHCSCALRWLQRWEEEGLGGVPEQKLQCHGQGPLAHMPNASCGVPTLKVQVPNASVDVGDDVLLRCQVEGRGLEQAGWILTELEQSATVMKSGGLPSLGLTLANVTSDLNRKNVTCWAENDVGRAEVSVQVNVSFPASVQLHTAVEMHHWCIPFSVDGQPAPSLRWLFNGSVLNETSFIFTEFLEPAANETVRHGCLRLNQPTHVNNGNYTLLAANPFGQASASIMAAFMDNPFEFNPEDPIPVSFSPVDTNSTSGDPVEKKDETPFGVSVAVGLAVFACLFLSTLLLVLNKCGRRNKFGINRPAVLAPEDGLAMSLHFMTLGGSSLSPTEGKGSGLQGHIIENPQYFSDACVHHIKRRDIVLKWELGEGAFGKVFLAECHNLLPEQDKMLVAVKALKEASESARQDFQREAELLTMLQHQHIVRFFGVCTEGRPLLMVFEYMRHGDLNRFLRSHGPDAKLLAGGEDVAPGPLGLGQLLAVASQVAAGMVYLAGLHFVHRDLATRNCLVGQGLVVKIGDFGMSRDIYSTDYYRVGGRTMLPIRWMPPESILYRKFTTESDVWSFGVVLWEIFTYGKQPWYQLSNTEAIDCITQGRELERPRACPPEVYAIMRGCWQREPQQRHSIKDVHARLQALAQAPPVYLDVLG

One test deals with human Protein Tyrosine Phosphatase Receptor Type B (PTPRB), PTPRB (gene 5787) (UniProt P23467). As to the kind of experiment: NVS_ENZ_hPTPRB: NovaScreen (NVS) Enzymatic Assay for human Protein Tyrosine Phosphatase Receptor Type B (PTPRB) (AID 2283211). The protocol:
(§1) NVS_ENZ_hPTPRB is a biochemical, single-readout assay that uses extracted gene-proteins in a cell-free assay. Measurements were taken 1 hour after chemical dosing in a 384-well plate.NVS_ENZ_hPTPRB is one of one assay component(s) measured or calculated from the NVS_ENZ_hPTPRB assay. It is designed to make measurements of enzyme activity, a form of enzyme reporter, as detected with fluorescence intensity signals by Fluorescence and electrophoretic mobility shift technology.Data from the assay component NVS_ENZ_hPTPRB was analyzed into 1 assay endpoint. This assay endpoint, NVS_ENZ_hPTPRB, was analyzed in the positive analysis fitting direction relative to DMSO as the negative control and baseline of activity. Using a type of enzyme reporter, loss-of-signal activity can be used to understand changes in the enzymatic activity as they relate to the gene PTPRB. Furthermore, this assay endpoint can be referred to as a primary readout, because this assay has produced multiple assay endpoints where this one serves a enzymatic activity function. To generalize the intended target to other relatable targets, this assay endpoint is annotated to the phosphatase intended target family, where the subfamily is receptor tyrosine phosphatase.
Binding assays used specific radioligands (tritiated, iodinated) with non-radioactive competitive displacement ligands in agonist or antagonist protocols (as indicated) and various reference compounds and inhibitors to titrate specific binding to receptors and transporters. Most enzyme assays (CYPs, kinases, phosphatases, proteases, HDACs) used recombinant protein and specific substrates (fluorescence mostly, some colorimetric and radioactive) and inhibitors, followed by a biochemical separation of substrate and product. All assays for the biochemical HTS were initially run in duplicate at a single concentration (10 uM for CYP450 assays and 25 uM for all others). […] Each assay was run with positive and negative controls, and concurrent controls on every plate. […]
The AC50 is the concentration giving half of the maximal activity seen. For the molecule `Cc1ncc([C@@H](CCCCCCc2ccc3c(n2)NCCC3)CC(=O)O)cn1`, the AC50 was 18.6 µM (active).

Take `CCCCCCCC/C=C\CCCCCCCC(=O)OC[C@@H](O)[C@H]1OC[C@H](O)[C@H]1O`: the call was inactive.

`CCCC(CCC)C(=O)O`: the call was inactive.

Another test concerns the target human Protein Tyrosine Phosphatase Receptor Type F (PTPRF), PTPRF (gene 5792) (UniProt P10586). In words: NVS_ENZ_hPTPRF: NovaScreen (NVS) Enzymatic Assay for human Protein Tyrosine Phosphatase Receptor Type F (PTPRF) (AID 2283213). In outline:
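Cell-free fluorescence enzyme assay with recombinant protein and substrate; product separated by electrophoretic mobility shift. Read 1 h after dosing, single 25 uM duplicate screen, then concentration-response up to 50 uM; loss of signal vs DMSO.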
In the case of `O=C(O)c1ccc2c(c1)nc(C(=O)NC1CCN(C3CC3)CC1)n2Cc1cc(-c2ccc(Cl)s2)on1`, the molecule was called inactive.

As to `Cc1ncc([C@@H](CCCCCCc2ccc3c(n2)NCCC3)CC(=O)O)cn1`, the molecule was called inactive.

In the case of `CCCCCCCC/C=C\CCCCCCCC(=O)OC[C@@H](O)[C@H]1OC[C@H](O)[C@H]1O`, the molecule was called inactive.

For a further test, the target named is human Protein Tyrosine Phosphatase Receptor Type M (PTPRM), PTPRM (gene 5797) (UniProt P28827). In words: NVS_ENZ_hPTPRM: NovaScreen (NVS) Enzymatic Assay for human Protein Tyrosine Phosphatase Receptor Type M (PTPRM) (AID 2283215). A digest of the protocol:
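Cell-free recombinant PTPRM with fluorogenic substrate; product separated from substrate by electrophoretic mobility shift and read by fluorescence, 1.33 h after dosing. Primary screen single concentration (25 uM) in duplicate; actives retested in concentration series; loss of signal versus DMSO.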
Turning to `O=C(O)c1ccc2c(c1)nc(C(=O)NC1CCN(C3CC3)CC1)n2Cc1cc(-c2ccc(Cl)s2)on1`, the molecule was classed as inactive.

In the case of `c1ccc2ncccc2c1`, the call was inactive.

As to `NC(=O)N1c2ccccc2C=Cc2ccccc21`, the result was inactive.

Consider `O=c1[nH]cnc2c1ncn2[C@H]1CC[C@@H](CO)O1`, for which the molecule was classed as inactive.

With `Cc1nc(-c2ccccn2)ncc1C(=O)Nn1cc(C)c2cc(F)ccc21`, the result was inactive.

For the molecule `Cc1ncc([C@@H](CCCCCCc2ccc3c(n2)NCCC3)CC(=O)O)cn1`, the molecule was classed as inactive.

The next test deals with human Sirtuin 2 (SIRT2), SIRT2 (gene 22933) (UniProt Q8IXJ6). As to the kind of experiment: NVS_ENZ_hSIRT2: NovaScreen (NVS) Enzymatic Assay for human Sirtuin 2 (SIRT2) (AID 2283217). A digest of the protocol: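 Cell-free recombinant human SIRT2, fluorescent substrate with product separated by electrophoretic mobility shift, 1 hr. Screened in duplicate at 25 uM; hits rerun singly in concentration-response up to 50 uM, relative to DMSO.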
Chain of human Sirtuin 2 (SIRT2), SIRT2 (gene 22933) (Q8IXJ6 whole entry, looked up): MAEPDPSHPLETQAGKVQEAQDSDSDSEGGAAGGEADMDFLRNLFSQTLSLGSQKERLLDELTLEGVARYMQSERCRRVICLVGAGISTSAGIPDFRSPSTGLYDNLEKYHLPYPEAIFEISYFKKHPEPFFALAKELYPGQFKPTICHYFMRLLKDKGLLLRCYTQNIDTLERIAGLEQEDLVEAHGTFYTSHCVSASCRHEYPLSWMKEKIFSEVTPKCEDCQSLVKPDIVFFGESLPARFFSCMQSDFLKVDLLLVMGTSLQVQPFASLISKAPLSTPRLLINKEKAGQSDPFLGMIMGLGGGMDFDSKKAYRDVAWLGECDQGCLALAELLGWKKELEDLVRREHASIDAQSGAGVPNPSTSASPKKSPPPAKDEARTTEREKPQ
Consider `O=C(O)c1ccc2c(c1)nc(C(=O)NC1CCN(C3CC3)CC1)n2Cc1cc(-c2ccc(Cl)s2)on1`, for which the molecule was classed as inactive.

With `Cc1nc(-c2ccccn2)ncc1C(=O)Nn1cc(C)c2cc(F)ccc21`, the call was inactive.

With `Cc1ncc([C@@H](CCCCCCc2ccc3c(n2)NCCC3)CC(=O)O)cn1`, the call was inactive.

As to `CCCCCCCC/C=C\CCCCCCCC(=O)OC[C@@H](O)[C@H]1OC[C@H](O)[C@H]1O`, the outcome was inactive.

Turning to `CCCC(CCC)C(=O)O`, the molecule was called inactive.

The next test has as its target human Sirtuin 1 (SIRT1), SIRT1 (gene 23411) (UniProt Q96EB6). In words: NVS_ENZ_hSIRT1: NovaScreen (NVS) Enzymatic Assay for human Sirtuin 1 (SIRT1) (AID 2283219). A digest of the protocol: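 Cell-free recombinant SIRT1 with a fluorescent substrate; substrate and product separated by electrophoretic mobility shift and read by fluorescence intensity, 1 h after dosing. Primary screen at 25 uM in duplicate; hits re-run in concentration-response up to 50 uM, relative to DMSO.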
For the molecule `NNC(=O)c1ccncc1`, the call was inactive.

As to `O=c1[nH]cnc2c1ncn2[C@H]1CC[C@@H](CO)O1`, the call was inactive.

Consider `Cc1ncc([C@@H](CCCCCCc2ccc3c(n2)NCCC3)CC(=O)O)cn1`, for which the outcome was inactive.

In the case of `CCCCCCCC/C=C\CCCCCCCC(=O)OC[C@@H](O)[C@H]1OC[C@H](O)[C@H]1O`, the outcome was inactive.

As for `CCCC(CCC)C(=O)O`, the call was inactive.

A further test concerns the target human SRC Proto-Oncogene, Non-receptor Tyrosine Kinase (SRC), SRC (gene 6714) (UniProt P12931). In words: NVS_ENZ_hSRC: NovaScreen (NVS) Enzymatic Assay for human SRC Proto-Oncogene, Non-receptor Tyrosine Kinase (SRC) (AID 2283223). In outline:
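Cell-free kinase activity assay with fluorescent substrate, product separated by electrophoretic mobility shift, read 1 h after dosing. Duplicate single point at 25 uM, then concentration-response up to 50 uM; loss of signal versus DMSO.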
For the molecule `O=C(O)c1ccc2c(c1)nc(C(=O)NC1CCN(C3CC3)CC1)n2Cc1cc(-c2ccc(Cl)s2)on1`, the call was inactive.

Take `O=c1[nH]cnc2c1ncn2[C@H]1CC[C@@H](CO)O1`: the result was inactive.

Regarding `CCCCCCCC/C=C\CCCCCCCC(=O)OC[C@@H](O)[C@H]1OC[C@H](O)[C@H]1O`, the result was inactive.

Consider `CCCC(CCC)C(=O)O`, for which the call was inactive.

Another test addresses human Tropomyosin Receptor Kinase A (TRKA), NTRK1 (gene 4914) (UniProt P04629). As to the kind of experiment: NVS_ENZ_hTrkA: NovaScreen (NVS) Enzymatic Assay for human Tropomyosin Receptor Kinase A (TRKA) (AID 2283224). In outline: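 Recombinant human TrkA activity read after 1 h by fluorescence with electrophoretic mobility shift separating substrate and product. Primary screen in duplicate at 25 uM; actives were rerun in concentration-response up to 50 uM. Loss of signal versus DMSO.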
For `O=c1[nH]cnc2c1ncn2[C@H]1CC[C@@H](CO)O1`, the result was inactive.

As for `Cc1nc(-c2ccccn2)ncc1C(=O)Nn1cc(C)c2cc(F)ccc21`, the molecule was classed as inactive.

In the case of `CCCC(CCC)C(=O)O`, the molecule was called inactive.

The target in the next test is human Vascular Endothelial Growth Factor Receptor 1 (VEGFR1), FLT1 (gene 2321) (UniProt P17948). As to the kind of experiment: NVS_ENZ_hVEGFR1: NovaScreen (NVS) Enzymatic Assay for human Vascular Endothelial Growth Factor Receptor 1 (VEGFR1) (AID 2283226). A digest of the protocol: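 Cell-free assay of recombinant human VEGFR1 kinase with substrate, measured 1 h after dosing; fluorescence with electrophoretic mobility-shift separation of substrate and product, referenced to DMSO; primary screen at 25 uM in duplicate, actives then run in concentration series.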
With `Cc1nc(-c2ccccn2)ncc1C(=O)Nn1cc(C)c2cc(F)ccc21`, the call was inactive.

On to `CCCCCCCC/C=C\CCCCCCCC(=O)OC[C@@H](O)[C@H]1OC[C@H](O)[C@H]1O`, for which the result was inactive.

Regarding `O=C(NO)C1(NS(=O)(=O)c2ccc(Oc3ccc(F)cc3)cc2)CCOCC1`, the call was inactive.

In the next test the target is human Vascular Endothelial Growth Factor Receptor 3 (VEGFR3), FLT4 (gene 2324) (UniProt P35916). In words: NVS_ENZ_hVEGFR3: NovaScreen (NVS) Enzymatic Assay for human Vascular Endothelial Growth Factor Receptor 3 (VEGFR3) (AID 2283229). A digest of the protocol: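 Cell-free recombinant VEGFR3 kinase reaction with fluorescent substrate, read 1 h after dosing by electrophoretic mobility shift separation of substrate and product. Single-concentration duplicate screen at 25 uM, then concentration-response up to 50 uM; loss of activity versus DMSO.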
As for `CCCCC(CC)C(=O)OCCOCCOCCOC(=O)C(CC)CCCC` (configuration not stated), the molecule was classed as inactive.

As for `OCCOCCOCCO`, the molecule was classed as inactive.

In the case of `O=c1[nH]cnc2c1ncn2[C@H]1CC[C@@H](CO)O1`, the outcome was inactive.

Regarding `Cc1ncc([C@@H](CCCCCCc2ccc3c(n2)NCCC3)CC(=O)O)cn1`, the result was inactive.

For `CCCCCCCC/C=C\CCCCCCCC(=O)OC[C@@H](O)[C@H]1OC[C@H](O)[C@H]1O`, the molecule was called inactive.

For the molecule `O=C(NO)C1(NS(=O)(=O)c2ccc(Oc3ccc(F)cc3)cc2)CCOCC1`, the outcome was inactive.

As for `CCCC(CCC)C(=O)O`, the outcome was inactive.

Another test has as its target human Vascular Endothelial Growth Factor Receptor 2 (VEGFR2), KDR (gene 3791) (UniProt P35968). In words: NVS_ENZ_hVEGFR2: NovaScreen (NVS) Enzymatic Assay for human Vascular Endothelial Growth Factor Receptor 2 (VEGFR2) (AID 2283230). Here is the method: as §1, with “NVS_ENZ_hVEGFR2” for “NVS_ENZ_hPTPRB”, “plate.NVS_ENZ_hVEGFR2” for “plate.NVS_ENZ_hPTPRB”, “NVS_ENZ_hVEGFR2,” for “NVS_ENZ_hPTPRB,”, “KDR.” for “PTPRB.”, “kinase” for “phosphatase”, “kinase.” for “phosphatase.”
Binding assays used specific radioligands (tritiated, iodinated) with non-radioactive competitive displacement ligands in agonist or antagonist protocols (as indicated) and various reference compounds and inhibitors to titrate specific binding to receptors and transporters. Most enzyme assays (CYPs, kinases, phosphatases, proteases, HDACs) used recombinant protein and specific substrates (fluorescence mostly, some colorimetric and radioactive) and inhibitors, followed by a biochemical separation of substrate and product. All assays for the biochemical HTS were initially run in duplicate at a single concentration (10 uM for CYP450 assays and 25 uM for all others). Assay-chemical combinations meeting a pre-defined threshold (e.g., 30% inhibition and other criteria defined below) were then run in singleton concentration-response format with maximum concentration of 20 uM for CYPs and 50 uM for all others. Each assay was run with positive and negative controls, and concurrent controls on every plate. The follow-up (secondary) screen tested active chemical-pairs in concentration series, as well as a few additional assays not tested in the primary screen, some selected negative inactives, and several cases re-run in the concentration series for confirmatory purposes.
In the case of `Cc1nc(-c2ccccn2)ncc1C(=O)Nn1cc(C)c2cc(F)ccc21`, the molecule was called inactive.

Regarding `Cc1ncc([C@@H](CCCCCCc2ccc3c(n2)NCCC3)CC(=O)O)cn1`, the molecule was called inactive.

For `CCCCCCCC/C=C\CCCCCCCC(=O)OC[C@@H](O)[C@H]1OC[C@H](O)[C@H]1O`, the AC50 was 40.7 µM (active).
